Reference: PubChem BioAssay AID485314 (National Center for Advancing Translational Sciences (NCATS), 2010)
About 4,500 (1.3%) of roughly 340,000 compounds were called active. About 5% were inconclusive and are not listed. Calls follow the shape of the dose curve; as a rule, active = well fitted inhibition curve with a large enough effect; inconclusive = small, poorly fitted or top-dose-only effect, or another doubt; inactive = no such curve, though single readings can be large or run the other way. The sample as a whole holds a higher share of actives than the screen did.

The compounds below were run against DNA polymerase beta (Homo sapiens) (UniProt P06746) (assay: qHTS Assay for Inhibitors of DNA Polymerase Beta). Settings: Pol beta primer extension/strand displacement, fluorescence kinetic; series mostly up to 114 µM; activity change, negative = inhibition: at the top concentration.
Description: The base excision repair system in human cells is a target for therapeutic modulation of the response to irradiation treatment and DNA-damaging drugs. A key enzyme in this system is the bi-functional DNA polymerase known as DNA polymerase Beta (Pol Beta). The following is a homogeneous kinetic assay to study the primer extension and strand-displacement reaction catalyzed by pol beta.
A stepwise description of the 1536-well assay is shown in next Table. Three microliters of reagents (buffer in column 3 and 4 as negative control and 10 nM Pol beta in columns 1, 2, and 5-48) was dispensed into 1,536-well black solid-bottomed plate. Compounds (23 nL) were transferred via Kalypsys pin tool equipped with 1536-pin array (10 nL slotted pins, V&P Scientific, San Diego, CA). The plates were incubated for 15 min at room temperature, and 1 uL substrate (50 nM final concentration) were added to start the reaction and immediately read at 0 min read on Viewlux reader. The plate were further incubated for 10 min at room temperature, and then read on Viewlux again. Throughout the screen, reagent bottle and all liquid lines were chilled and made light-tight to minimize reagent degradation. All screening operations were performed on a fully integrated robotic system (Kalypsys, San Diego, CA) containing one RX-130 and two RX-90 anthropomorphic robotic arms (Staubli, Duncan, SC). Library plates were screened starting from the lowest and proceeding to the highest concentration, and a double-dipping step of the highest concentration was required to access higher concentrations of compounds. Vehicle-only plates, with DMSO being pin-transferred to the entire column 5-48 compound area, were inserted uniformly at the beginning and the end of each library in order to monitor for and record any shifts in the background, which can be affected by reagent dispensers or loss in enzyme activity overtime. Screening data were corrected, normalized, and concentration-effect relationships were derived by using publicly-available curve fitting algorithms developed in-house (http://ncgc.nih.gov/pub/openhts). A four parameter Hill equation was fitted to the concentration-response data by minimizing the residual error between the modeled and observed responses.
% is scaled to controls: 0 for no effect and ±100 for the full control effect; potency is read from the fitted curve at half-maximal effect.

Activity change, negative = inhibition, inactive:
O=C(NC1CCCCC1)C1CCCN(S(=O)(=O)c2ccc(Br)s2)C1 (stereo not drawn) 38%
CCCc1cc(=O)n2[nH]c(NCc3ccc(CC)cc3)nc2n1 3.13%
CCCn1ccc2c(OCC(=O)NCc3ccc(F)cc3)cccc2c1=O -9.24%
CCOc1ccc(C(=O)/C=C/c2cn(CC(O)CN3CCCCCC3)c3ccccc23)cc1 (stereo not drawn) 6.41%
Cc1ccc(C(=O)NNC(=O)c2cccs2)cc1 23.2%
CCOc1ccc(NC(=O)c2ncoc2-c2ccco2)cc1 -4.76%
COc1ccc(Cl)cc1S(=O)(=O)N1CCN(CC(=O)C(C)(C)C)CC1 -0.0725%
COCCCn1c(SCC(=O)NC2CCCC2)nnc1-c1ccccc1 56.4%
Cc1ccc(NC(=O)COc2ccc(/C=N\NC(=O)c3cccnc3)cc2)cc1C -0.199%
Cc1ccc2nc(-c3ccccn3)cc(C(=O)Nc3ccc4c(c3)OCO4)c2c1 -4.44%
CCc1ccc(NC(=O)c2cc(S(=O)(=O)NC3CCCCCC3)ccc2F)cc1 1.54%
CC(C)c1cc(C(=O)N/N=C/C(Br)=C/c2ccccc2)n[nH]1 -7.2%
CCc1cccc(OC2OC(CO)C(O)C(O)C2NC(C)=O)c1 (stereo not drawn) -1.07%
CCOC(=O)C1CCN(c2csc3ccc(C)cc3c2=O)CC1 38.3%
CCc1ccccc1N1CC(c2nc3ccccc3n2CCCCOc2ccccc2)CC1=O (stereo not drawn) 12%
CC(=O)NC1C(Oc2ccc(C)cc2)OC2COC(c3ccco3)OC2C1O (stereo not drawn) -3.84%
Cc1cccc(Cn2c(SCc3ccc(C(=O)N4CCC(C)CC4)cc3)nc3ccncc32)c1 19.7%
CCC(C)(C)n1nnnc1C(c1ccc(OC)c(OC)c1)N1CCN(C(=O)c2ccco2)CC1 (stereo not drawn) -7.42%
Cc1cccc(NC(=O)c2nnn(CC(=O)Nc3ccc(C(C)C)cc3)c2N)c1C 26.7%
COc1ccc(C(=O)Nc2cccc(C(=O)OCc3cc(=O)n4c5c(sc4n3)CCCC5)c2)cc1 -16.3%
Cc1ccc(-n2ncc3c(NCCCn4ccnc4)ncnc32)cc1Cl 0.21%
NC(=O)c1ccc(NC(=O)COC(=O)C(Cc2ccccc2)NC(=O)c2ccccc2)cc1 (stereo not drawn) 21.6%
O=C(NCCc1ccccc1)c1ccc2c(c1)N(Cc1ccc(F)cc1)C(=O)c1ccccc1S2(=O)=O 8.98%
CCSc1nnc(NC(=O)c2ccc(C)cc2)s1 -1.08%
Cc1nnc(SCC(=O)Nn2cnnc2)s1 -9.11%
COc1ccc(NC(=O)Cn2nnc(C(=O)NCCc3ccc(OC)c(OC)c3)c2N)cc1 0.0268%
Cc1nc2c(-c3ccc(F)cc3)c(C)nn2c(C)c1CCC(=O)NCc1ccco1 36%
O=c1[nH]c(SCc2cccc(F)c2)nc2ccccc12 25%
Clc1ccccc1CSc1nncn2c1cc1occc12 3.29%
Cc1ccc(C(=O)NNc2ncnc3ccccc23)cc1 0.16%
CCOC(=O)c1ccc(NC(=O)c2csc3c2CCCCC3)cc1 6.91%
CN1C/C(=C/c2cccs2)C(=O)/C(=C\c2cccs2)C1 3.47%
Cn1cc(S(=O)(=O)N2CCCCCC2)cc1C(=O)N1CCN(c2ccc(F)cc2)CC1 3.17%
COc1ccc(N2CCN(C(=O)CSCc3nc(-c4ccccc4Cl)oc3C)CC2)cc1 -7.35%
CSc1nn(Cc2cccc(C)c2)c(N)c1S(=O)(=O)c1ccccc1 -2.02%
COc1cc(NC(=O)CSc2nc3nc(C)c(Cc4ccc(C)cc4)c(C)n3n2)cc(OC)c1OC -28.1%
CCOc1ccc(N(CC)S(=O)(=O)N2CCCC(C(=O)Nc3ccc(C(C)=O)cc3)C2)cc1 (stereo not drawn) 4.94%

Potency, active:
COc1ccc(OCC(=O)NNC(=O)c2ccc(-c3ccccc3)cc2)cc1 44.7 µM
COc1cccc2c(C)c(C(=O)O)[nH]c12 50.1 µM
Cc1ccc(OCC(=O)Nc2ccc(-c3nnc(-c4ccco4)o3)cc2)cc1 14.1 µM
COc1ccc(CNC(=O)c2nnn(CC(=O)Nc3cc(C)cc(C)c3)c2N)cc1 10 µM
CCOC(=O)c1ccc(NC(=O)CNC(=O)c2ccco2)cc1 56.2 µM
N#Cc1ccccc1CN1C(=O)S/C(=C/c2cccn2-c2cccc(C(=O)O)c2)C1=O 11.2 µM
Cc1cccc(NC(=O)C2CC(=O)OC23CCCC3)c1 (stereo not drawn) 28.2 µM
O=C(CCCN1C(=O)/C(=C/c2ccco2)SC1=S)Nc1ccccc1 12.6 µM
CCc1ccc2nc3sc(C(=O)Nc4nnc(CC)s4)c(N)c3cc2c1 25.1 µM
CSc1nnc(SCc2nc3sc(C(=O)O)c(C)c3c(=O)[nH]2)s1 6.31 µM

Potency, inactive:
COc1ccc(NC(=O)NC(C)c2c(-n3cccc3)sc(C)c2C)cc1OC (stereo not drawn)
